Results filed as inconclusive are left out. The source made the active and inactive calls. The calls were made as follows, unless noted: active = hit-call score of the fitted dose curve at least 0.9, where 1 is the maximum; inconclusive = response in the unintended direction; inactive = score below 0.9.
Legend:
[1] = target: Estrogen receptor beta (Homo sapiens) (UniProt Q92731); test: OT_ER_ERbERb_1440: Odyssey Thera (OT) 24-hour HEK293T Protein-Complementation Assay for Estrogen Receptor-beta/-beta Homodimer (AID 2283380);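 also: fluorescence gain from ER beta LBD homodimer complementation read by laser scanning cytometry; scored as signal increase over DMSO baseline for both agonists and antagonists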
Summary of the method: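 Fluorescence increase, nuclear for agonists or whole-cell for antagonists, relative to DMSO vehicle, quantified by laser scanning cytometer after fixation and Draq5 staining. Readout from 24 h treatment of HEK293T cells carrying complementation-paired ER beta LBD (aa 310-547).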

[2] = target: Estrogen receptor (Homo sapiens) (UniProt P03372); test: OT_ERa_GFPERaERE_0480: Odyssey Thera (OT) 8-hour HeLa Transcription Induction Assay for Estrogen Receptor (AID 2283381; active = hit-call score of the fitted dose curve at least 0.9, where 1 is the maximum; inactive = score below 0.9)
Summary of the method: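 HeLa cells dosed with compound and imaged by fluorescence microscopy at 8 h; GFP induction from an ERE reporter quantified by high-content image analysis and fitted as gain of signal against DMSO baseline.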

[3] = target: Estrogen receptor (Homo sapiens) (UniProt P03372); test: OT_ERa_GFPERaERE_0120: Odyssey Thera (OT) 2-hour HeLa Transcription Induction Assay for Estrogen Receptor (AID 2283382)
Summary of the method: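 HeLa cells were dosed with test chemical and read 2 hours later for GFP-ERα/ERE-linked fluorescent protein induction by fluorescence microscopy. Gain-of-signal was fitted relative to DMSO baseline, quantified by high content image analysis.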

[4] = target: Retinoic acid receptor RXR-alpha (Homo sapiens) (UniProt P19793); test: OT_NURR1_NURR1RXRa_0480: Odyssey Thera (OT) 8-hour HEK293T Protein Complementation Assay for Nurr1/retinoid X receptor (RXR) (AID 2283385)
Summary of the method: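 HEK293T cells expressing Nurr1 and RXRα fused to reporter fragments were dosed with compound for 8 hours. Complex formation was read as fluorescence intensity and analysed as gain of signal against DMSO as baseline.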

[5] = target: Peroxisome proliferator-activated receptor gamma (Homo sapiens) (UniProt P37231); test: OT_PPARg_PPARgSRC1_0480: Odyssey Thera (OT) 8-hour Protein-Complementation Assay for Peroxisome Proliferator-activated Receptor Gamma / SRC-1 Co-activator (AID 2283387);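 also: nuclear to cytoplasmic split Venus YFP fluorescence ratio reporting PPARg SRC-1 interaction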
Summary of the method: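 Protein-fragment complementation of split Venus YFP reports PPARg/SRC-1 interaction in HEK293T (transfected 48 h before treatment), exposed 8 h. Readout: N/C fluorescence ratio at 488 nm from imaging, Draq5 for segmentation, positive fit relative to DMSO.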

[6] = target: Bile acid receptor (Homo sapiens) (UniProt Q96RI1); test: OT_FXR_FXRSRC1_0480: Odyssey Thera (OT) 8-hour HEK293T Protein-Complementation Assay for Farnesoid X receptor/SRC-1 Co-activator (AID 2283383)
Summary of the method: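 HEK293T cells expressing FXR and SRC-1 fused to reporter fragments were dosed with compound for 8 h; fluorescence from the reconstituted reporter marked co-activator recruitment. Gain of signal was fitted against the DMSO baseline.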

[7] = target: Retinoic acid receptor RXR-alpha (Homo sapiens) (UniProt P19793); test: OT_NURR1_NURR1RXRa_1440: Odyssey Thera (OT) 24-hour HEK293T Protein Complementation Assay for Nurr1/retinoid X receptor (RXR) (AID 2283386)
Summary of the method: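 HEK293T cells were dosed with compound and read 24 h later by fluorescence intensity in a protein-fragment complementation format, where Nurr1–RXRα interaction reconstitutes a split reporter. Activity was fitted as gain of signal relative to DMSO baseline.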

[8] = target: Peroxisome proliferator-activated receptor gamma (Homo sapiens) (UniProt P37231); test: OT_PPARg_PPARgSRC1_1440: Odyssey Thera (OT) 24-hour Protein-Complementation Assay for Peroxisome Proliferator-activated Receptor Gamma/ SRC-1 Co-activator (AID 2283388);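 also: nuclear to cytoplasmic ratio of reconstituted Venus YFP fluorescence in fixed imaged cells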
Summary of the method: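 Transient HEK293T, YFP fragments 1-158/159-239 (mutant IFP1/IFP2) fused to PPARg/SRC-1; 24 h dosing; fix 4% formaldehyde, Draq5; Opera imaging 488/635 nm; N/C ratio, gain vs DMSO.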

[9] = CEETOX_H295R_11DCORT: CeeTox H295R High-throughput Steroidogenesis Assay for 11-Deoxycortisol (11DCORT) (AID 2283432; active = hit-call score of the fitted dose curve at least 0.9, where 1 is the maximum; inactive = score below 0.9); conditions: actives raise or lower the signal
Summary of the method: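 Human adrenal H295R cells were prestimulated with 10 uM forskolin for 48 h, then exposed to test chemical (0.1% DMSO final) for 48 h. Medium 11-deoxycortisol was quantified by MTBE extraction and HPLC-MS/MS; bidirectional fitting relative to DMSO.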

[10] = CEETOX_H295R_OHPREG: CeeTox H295R High-throughput Steroidogenesis Assay for OH-Pregnenolone (OHPREG) (AID 2283434; active = hit-call score of the fitted dose curve at least 0.9, where 1 is the maximum; inactive = score below 0.9); conditions: actives raise or lower the signal
Summary of the method: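 Hormone levels in spent medium were measured by tandem mass spectrometry following liquid-liquid extraction. Cells (H295R) had been forskolin-stimulated (10 uM, 48 h) before a 48 h chemical exposure at 0.1% DMSO, with activity fitted in both directions against DMSO.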

[11] = CEETOX_H295R_OHPROG: CeeTox H295R High-throughput Steroidogenesis Assay for OH-Progesterone (OHPROG) (AID 2283435; active = hit-call score of the fitted dose curve at least 0.9, where 1 is the maximum; inactive = score below 0.9); conditions: actives raise or lower the signal
Summary of the method: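 H295R human adrenal cells were prestimulated 48 h with 10 uM forskolin, then exposed 48 h to test chemical (0.1% DMSO final). 17alpha-hydroxyprogesterone in medium was measured by HPLC-MS/MS after MTBE extraction; bidirectional fitting vs DMSO.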

[12] = CEETOX_H295R_CORTIC: CeeTox H295R High-throughput Steroidogenesis Assay for Corticosterone (CORTIC) (AID 2283437; active = hit-call score of the fitted dose curve at least 0.9, where 1 is the maximum; inactive = score below 0.9;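 also: corticosterone secreted into medium quantified by mass spectrometry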); conditions: actives raise or lower the signal
Summary of the method: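 Corticosterone secreted into medium is measured by reverse-phase HPLC with tandem MS following liquid-liquid extraction. Cells are forskolin-stimulated (10 uM, 48 h) before 48 h test exposure; activity fitted in both directions against DMSO.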

[13] = CEETOX_H295R_CORTISOL: CeeTox H295R High-throughput Steroidogenesis Assay for Cortisol (AID 2283438; active = hit-call score of the fitted dose curve at least 0.9, where 1 is the maximum; inactive = score below 0.9;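 also: cortisol secreted into medium quantified by LC-MS/MS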); conditions: actives raise or lower the signal
Summary of the method: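 H295R human adrenal cells were prestimulated 48 h with 10 uM forskolin, then exposed 48 h to test chemical (0.1% DMSO final). Medium cortisol was quantified by HPLC-MS/MS after MTBE extraction; bidirectional fitting relative to DMSO baseline.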

[14] = CEETOX_H295R_ESTRADIOL: CeeTox H295R High-throughput Steroidogenesis Assay for Estradiol (AID 2283440; active = hit-call score of the fitted dose curve at least 0.9, where 1 is the maximum; inactive = score below 0.9;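 also: estradiol secreted into medium quantified by LC-MS/MS after dansyl derivatisation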); conditions: actives raise or lower the signal
Summary of the method: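 Following OECD 456 with minor changes, H295R cells received 10 uM forskolin for 48 h and then test chemical for 48 h. Hormone output was read by HPLC-MS/MS, with cytotoxic concentrations diluted until MTT viability reached ≥70%.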

[15] = CEETOX_H295R_ESTRONE: CeeTox H295R High-throughput Steroidogenesis Assay for Estrone (AID 2283441; active = hit-call score of the fitted dose curve at least 0.9, where 1 is the maximum; inactive = score below 0.9;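 also: estrone secreted into medium measured by LC-MS/MS after dansyl derivatization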); conditions: actives raise or lower the signal
Summary of the method: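 H295R cells; 48 h forskolin (10 uM) prestimulation; 48 h compound exposure, 0.1% DMSO final. Medium estrone: MTBE extraction, dansyl derivatization, HPLC-MS/MS. Bidirectional fit vs DMSO.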

[16] = CEETOX_H295R_PROG: CeeTox H295R High-throughput Steroidogenesis Assay for Progesterone (PROG) (AID 2283442; active = hit-call score of the fitted dose curve at least 0.9, where 1 is the maximum; inactive = score below 0.9); conditions: actives raise or lower the signal
Summary of the method: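 Adrenal H295R line, forskolin-stimulated (10 uM, 48 h) before dosing. 48 h exposure, 0.1% DMSO vehicle. Secreted progesterone by reverse-phase HPLC with ESI+ MS/MS quantification; DMSO-normalised bidirectional curve fit.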

[17] = read-out: Tumor necrosis factor receptor superfamily member 6 (Homo sapiens) (UniProt P25445); test: LTEA_HepaRG_FAS: Life Technologies and Expression Analysis (LTEA) Assay for Fas cell surface death receptor (FAS) using HepaRG (AID 2283447; active = hit-call score of the fitted dose curve at least 0.9, where 1 is the maximum; inactive = score below 0.9); conditions: mRNA level, 48 h; actives raise or lower the signal
Summary of the method: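 FAS transcript level was measured by TaqMan qRT-PCR against three housekeeping genes after 48 h chemical exposure. Cells were HepaRG, 0.5% DMSO vehicle, with a top concentration of 100 uM and half-log dilutions over eight points, in duplicate.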

[18] = CEETOX_H295R_ANDR: CeeTox H295R High-throughput Steroidogenesis Assay for Androstenedione (ANDR) (AID 2283436; active = hit-call score of the fitted dose curve at least 0.9, where 1 is the maximum; inactive = score below 0.9); conditions: actives raise or lower the signal
Summary of the method: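 Read-out is androstenedione secreted into medium, measured by tandem mass spectrometry after liquid-liquid extraction. Cells were H295R, dosed for 48 h per modified OECD 456; activity fitted in both directions relative to DMSO.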

Measured: AC50

Chain of Peroxisome proliferator-activated receptor gamma (Homo sapiens) (P37231 whole entry, looked up, the tested form may be a part): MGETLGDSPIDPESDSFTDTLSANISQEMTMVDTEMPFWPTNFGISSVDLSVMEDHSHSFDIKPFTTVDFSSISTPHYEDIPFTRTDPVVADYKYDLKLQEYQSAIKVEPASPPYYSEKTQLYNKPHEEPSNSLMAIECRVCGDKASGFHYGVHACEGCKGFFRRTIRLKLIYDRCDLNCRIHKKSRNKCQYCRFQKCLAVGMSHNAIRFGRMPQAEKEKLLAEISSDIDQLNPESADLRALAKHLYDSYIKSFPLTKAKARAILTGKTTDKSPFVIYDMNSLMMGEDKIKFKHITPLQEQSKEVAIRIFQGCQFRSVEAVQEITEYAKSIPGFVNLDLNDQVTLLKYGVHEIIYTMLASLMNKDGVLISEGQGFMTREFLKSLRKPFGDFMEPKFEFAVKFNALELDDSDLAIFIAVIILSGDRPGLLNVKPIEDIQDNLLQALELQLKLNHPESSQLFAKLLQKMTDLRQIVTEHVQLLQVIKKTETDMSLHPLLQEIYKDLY
Chain of Retinoic acid receptor RXR-alpha (Homo sapiens) (P19793 whole entry, looked up, the tested form may be a part): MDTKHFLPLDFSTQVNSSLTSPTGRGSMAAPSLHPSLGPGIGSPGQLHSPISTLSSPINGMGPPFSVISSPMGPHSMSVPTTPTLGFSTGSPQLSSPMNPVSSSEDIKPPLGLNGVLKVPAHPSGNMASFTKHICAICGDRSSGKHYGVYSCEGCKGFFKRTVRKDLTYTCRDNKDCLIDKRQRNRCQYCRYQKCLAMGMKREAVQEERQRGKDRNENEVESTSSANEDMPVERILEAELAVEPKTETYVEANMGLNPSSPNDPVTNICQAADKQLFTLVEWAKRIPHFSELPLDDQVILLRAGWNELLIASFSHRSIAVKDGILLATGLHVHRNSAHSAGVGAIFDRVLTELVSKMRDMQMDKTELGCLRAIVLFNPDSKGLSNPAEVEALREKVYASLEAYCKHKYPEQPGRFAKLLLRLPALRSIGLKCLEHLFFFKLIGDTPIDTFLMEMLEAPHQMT
Chain of Bile acid receptor (Homo sapiens) (Q96RI1 whole entry, looked up, the tested form may be a part): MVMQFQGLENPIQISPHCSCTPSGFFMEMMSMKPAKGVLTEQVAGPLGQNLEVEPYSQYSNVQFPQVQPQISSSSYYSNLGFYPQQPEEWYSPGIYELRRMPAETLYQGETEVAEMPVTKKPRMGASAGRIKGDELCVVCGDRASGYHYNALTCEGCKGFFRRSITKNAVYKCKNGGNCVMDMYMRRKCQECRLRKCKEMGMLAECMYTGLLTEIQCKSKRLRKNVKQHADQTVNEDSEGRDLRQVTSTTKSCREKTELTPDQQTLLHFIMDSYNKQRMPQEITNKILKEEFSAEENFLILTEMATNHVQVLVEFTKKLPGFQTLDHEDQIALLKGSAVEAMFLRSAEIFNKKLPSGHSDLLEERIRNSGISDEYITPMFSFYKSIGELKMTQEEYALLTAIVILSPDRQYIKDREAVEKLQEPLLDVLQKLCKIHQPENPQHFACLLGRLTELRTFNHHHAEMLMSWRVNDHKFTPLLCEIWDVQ
Chain of Estrogen receptor (Homo sapiens) (P03372 whole entry, looked up): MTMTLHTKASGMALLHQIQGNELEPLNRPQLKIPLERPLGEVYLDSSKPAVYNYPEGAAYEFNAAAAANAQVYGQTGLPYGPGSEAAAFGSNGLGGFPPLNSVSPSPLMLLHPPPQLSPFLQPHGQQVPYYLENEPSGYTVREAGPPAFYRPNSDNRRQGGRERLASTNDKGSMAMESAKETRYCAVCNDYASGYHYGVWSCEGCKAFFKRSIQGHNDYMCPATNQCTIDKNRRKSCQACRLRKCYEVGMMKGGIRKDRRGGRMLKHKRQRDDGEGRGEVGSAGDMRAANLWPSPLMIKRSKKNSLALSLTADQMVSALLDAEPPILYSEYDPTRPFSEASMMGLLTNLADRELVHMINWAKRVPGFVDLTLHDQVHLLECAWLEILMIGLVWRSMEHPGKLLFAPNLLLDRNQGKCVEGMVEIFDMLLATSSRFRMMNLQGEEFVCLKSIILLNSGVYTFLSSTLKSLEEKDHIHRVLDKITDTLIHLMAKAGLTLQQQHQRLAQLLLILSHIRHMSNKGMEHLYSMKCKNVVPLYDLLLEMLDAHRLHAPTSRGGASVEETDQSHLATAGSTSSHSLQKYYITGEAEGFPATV
Chain of Estrogen receptor beta (Homo sapiens) (Q92731 whole entry, looked up, the tested form may be a part): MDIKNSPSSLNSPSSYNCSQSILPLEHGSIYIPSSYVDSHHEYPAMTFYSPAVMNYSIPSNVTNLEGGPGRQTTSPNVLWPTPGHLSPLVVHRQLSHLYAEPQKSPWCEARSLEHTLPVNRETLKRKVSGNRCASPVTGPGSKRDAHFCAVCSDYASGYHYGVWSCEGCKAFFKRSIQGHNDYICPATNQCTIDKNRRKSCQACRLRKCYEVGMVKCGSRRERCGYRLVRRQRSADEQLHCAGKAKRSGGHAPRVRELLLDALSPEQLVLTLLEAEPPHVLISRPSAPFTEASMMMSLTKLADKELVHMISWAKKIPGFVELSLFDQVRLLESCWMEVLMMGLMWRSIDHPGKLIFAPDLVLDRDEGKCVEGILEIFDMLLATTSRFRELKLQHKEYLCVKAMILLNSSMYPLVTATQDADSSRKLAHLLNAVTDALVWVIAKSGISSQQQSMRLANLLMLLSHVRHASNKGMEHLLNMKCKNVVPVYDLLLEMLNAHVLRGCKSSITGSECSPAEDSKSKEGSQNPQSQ

CCCCC/C=C\C=C\C(=O)OCC
inactive: [3] | [4] | [5]
active: [1] 12.5 µM | [2] 95.6 µM

CC(=O)c1ccc2ccccc2c1
active: [11] 50 µM
not listed: [4] | [17] | [18]
inactive: all other assays above

NC(=O)c1cccnc1
active: [7] 82.4 µM
inactive: [1] | [2] | [3] | [6] | [4] | [5] | [8]

CC(=O)C1=C(C)[C@@H]2C[C@@]3(C1)[C@H](C)CC[C@H]3C2(C)C
active: [1] 12.7 µM | [6] 37.2 µM | [4] 72.4 µM | [7] 90 µM
not listed: [9] | [12] | [13] | [17] | [18]
inactive: all other assays above

CCCCCCCCOS(=O)(=O)O
inactive: [1] | [2] | [3] | [6] | [5]

CCC(C)(CCCC(C)C)OC(C)=O (stereo unspecified)
inactive: [1] | [2] | [3] | [6] | [4] | [5]

CCCCN(CCCC)CCCCCCN(CCCC)CCCC
inactive: [1] | [2] | [3] | [4] | [7] | [8]

CC(C)C(=O)c1ccccc1
inactive: [1] | [2] | [3] | [4] | [7] | [5] | [8]

CNC(=C[N+](=O)[O-])NCCSCc1ccc(CN(C)C)o1
inactive: [1] | [2] | [3] | [4] | [7] | [5] | [8]

CCCCCC1CCC(=O)O1 (stereo unspecified)
inactive: [1] | [2] | [3] | [6] | [4] | [7] | [5] | [8]

CCC(C)COC(=O)CC(C)C (stereo unspecified)
inactive: [1] | [2] | [3] | [4] | [7] | [5]

CCC(C)C1CCCCC1=O (stereo unspecified)
inactive: [1] | [2] | [3] | [4] | [7] | [5] | [8]

C1CCCNCC1
inactive: [1] | [2] | [3] | [4] | [7] | [5] | [8]

CC(=O)OC(C)(C)C
inactive: [1] | [2] | [3] | [4] | [8]

O=C(O)CS
inactive: [1] | [2] | [3] | [4] | [7] | [5]

c1ccc2scnc2c1
inactive: [1] | [2] | [3] | [4] | [8]

NCCN1CCNCC1
inactive: [1] | [2] | [3] | [7]

CCCc1ccc(N)cc1
inactive: [1] | [2] | [3] | [4] | [7] | [5] | [8]

CCCCCCCC(=O)N(C)C
inactive: [1] | [2] | [3] | [4] | [7] | [5] | [8]

CC(C)CCCC(C)(C)O
inactive: [1] | [2] | [3] | [4] | [7] | [5] | [8]

CC(=O)Oc1c(C)c(C)c2c(c1C)CC[C@@](C)(CCC[C@H](C)CCC[C@H](C)CCCC(C)C)O2
inactive: [2] | [3] | [8]

CC(C)(C)C1CCC(O)CC1 (stereo unspecified)
inactive: [2] | [3] | [7]

[Na+]
inactive: [1] | [2] | [3] | [7] | [5] | [8]

c1coc(CNc2ncnc3nc[nH]c23)c1
inactive: [2] | [3] | [8] | [9] | [10] | [11] | [12] | [16]

CCCC[N+](C)(CCCC)CCCC
inactive: [1] | [7]

C=CC(O)CCCCC (stereo unspecified)
inactive: [4] | [7]

O=Cc1ccccc1O
inactive: [2] | [3] | [8]

C=C(C)C(N)=O
inactive: [2] | [3] | [4] | [7] | [8] | [17]

CCCCOCCOCCO
inactive: [1] | [2] | [3] | [7] | [17]

CC=CC(=O)C1=C(C)C=CCC1(C)C
inactive: [9] | [10] | [11] | [18] | [12] | [13] | [16]

— PubChem BioAssay (EPA / NIEHS)
